Measurements from PubChem BioAssay (NCI).
Compounds without any hit were thinned out: in the full panel of roughly 83,000, 20% have a hit.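 Percent growth is the endpoint: 0 to 100 indicates growth inhibition (40 means 60% inhibition), 0 means no net growth, and negative values indicate cell death.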 Calls of active or inactive are those of the source.

What follows are molecules tested on SK-MEL-2 melanoma (assay: NCI-60 one-dose screen, 48 h (100 = growth as untreated, 0 = no growth, -100 = all killed)). Conditions: 10 µM.
Experimental: Growth inhibition of the SK-MEL-2 human tumor cell line is measured as a screen for anti-cancer activity. Cells are grown in 96 well plates and exposed to the test compound for 48 hours. Compounds are tested at a single concentration, which is 10^-5 M for most compounds. The reported endpoint is percent growth (GI% or GIPRCNT), where numbers from 0 - 100% represent growth inhibition, and numbers from -100% - 0 represent cell death. For example, a value of 40 represents 60% growth inhibition. A value of 0 means no net growth occurred over the course of the experiment. A value of -40 indicates 40% of cells at the beginning of the experiment died by the end of the experiment. A value of -100 means all cells are dead at the end of the experiment.
NCI-60 Human Tumor Cell Lines Screen was performed using the standard one-dose NCI protocol, which is described in more detail at https://dtp.cancer.gov/discovery_development/nci-60/default.htm.
Compounds with GIPRCNT values below 10 were considered active. Activity score was based on GIPRCNT using the following formula: […]
Score is 0 for GIPRCNT values of 100 or above, 50 for GIPRCNT values of 0, and 100 for GIPRCNT values of -100.

Row | Structure (SMILES) | growth
1 | NC(C(=O)O)C(O)c1ccco1 (stereo not given) | 115% (inactive)
2 | O=C(O)C(Cc1ccccc1)C(=O)O | 111% (inactive)
3 | COC(=O)c1cccc(Br)c1 | 110% (inactive)
4 | O=[N+]([O-])c1ccc(S(=O)(=O)NN=C2CCCCC2)cc1 | 147% (inactive)
5 | COc1cc2c3cc1Oc1c(OC)c(OC)cc4c1C(Cc1ccc(O)c(c1)Oc1ccc(cc1)CC3N(C)CC2)N(C)CC4 (stereo not given) | -16% (active)
6 | C=CCOC(=O)C(=O)OCC=C | 97.1% (inactive)
7 | CC(C)=C(NC(=O)c1ccccc1)C(=O)O | 98.3% (inactive)
8 | O=C1Cc2cc(O)ccc2O1 | 101% (inactive)
9 | O=C(O)c1cccc([N+](=O)[O-])c1O | 118% (inactive)
10 | CCOC(=O)C(=O)C=P(c1ccccc1)(c1ccccc1)c1ccccc1 | 99.6% (inactive)
11 | Cc1c(O)cnc2nn(-c3ccccc3)c(=N)n12 | 94.7% (inactive)
12 | CC(C)(C)c1cc(O)c(C(C)(C)C)cc1O | 86.6% (inactive)
13 | CC(C)CCCC(=O)O | 102% (inactive)
14 | Oc1ccccc1O | 90.1% (inactive)
15 | N#Cc1ccc(NC(=O)Nc2cccc(C#N)c2)cc1 | 97.3% (inactive)
16 | O=[N+]([O-])c1ccc(-c2ncc(-c3ccc(Br)cc3)o2)cc1 | 99.1% (inactive)
17 | O=C(O)CCC(NC(=O)OCc1ccccc1)C(=O)O (stereo not given) | 105% (inactive)
18 | Cc1ccc(C(=O)N/N=C/c2ccc3c(c2)OCO3)cc1 | 90.4% (inactive)
19 | CCOC(=O)C(C#N)Cc1ccccc1 (stereo not given) | 114% (inactive)
20 | COC(=O)/C=C\C(=O)OC | 114% (inactive)

Row | Structure (SMILES) | growth
21 | CCCCCCCCCCCCCCCCC1CC(=O)OC1=O (stereo not given) | 113% (inactive)
22 | C=CCCCCCCCCCOC(C)=O | 98.5% (inactive)
23 | Cc1ccc(C)n1-c1ccsc1C(=O)NNC(=O)C(Cl)Cl | 106% (inactive)
24 | C=CCNc1ccccc1 | 95.5% (inactive)
25 | CCCCCCCCCCC(C)Br (stereo not given) | 104% (inactive)
26 | CCOc1ccc(/C=C/C(=O)c2ccccc2)cc1 | 91.9% (inactive)
27 | CC(=O)c1ccc(C(C)(C)C)cc1 | 102% (inactive)
28 | CCCNc1ccc(C2=NCCCN2)cc1 | 102% (inactive)
29 | COc1cccc(Sc2ccc([N+](=O)[O-])c3no[n+]([O-])c23)c1 | 86.2% (inactive)
30 | O=C(O)CSCSCC(=O)O | 94.8% (inactive)
31 | CCN(CC)CCNc1ccc(CO)c2sc3ccccc3c(=O)c12 | 45.4% (inactive)
32 | O=C1OC(=O)C2C1C1(Cl)C(Cl)=C(Cl)C2(Cl)C2C(=O)OC(=O)C21 (stereo not given) | 88.7% (inactive)
33 | CCCCNC1(C#N)CCN(Cc2ccccc2)CC1 | 102% (inactive)
34 | CC1(C)N=C(N)N=C(N)N1c1ccc(Cl)cc1 | 71% (inactive)
35 | C/C(=N\O)C1(O)CCCCC1 | 82.9% (inactive)
36 | CC(=O)Oc1ccc(Br)cc1C(=O)O | 99.8% (inactive)
37 | COC(=O)c1ccccc1N(C)C | 99.4% (inactive)
38 | CCCCC(O)c1ccccc1 (stereo not given) | 109% (inactive)
39 | CCOC(=O)Nc1cc2c(c(N)n1)N=C(c1ccccc1)CO2 | 19.1% (inactive)
40 | N#CCc1ccc([N+](=O)[O-])cc1 | 107% (inactive)
